# According to PubChem BioAssay:
# Values joined by “and” are separate entries in the source; they are usually repeats but may differ in a detail not shown here. Equal values may be shown once. Active and inactive are the calls of the source. Cut-off read from the data, not from the text of the source, unless noted: active = inhibition above about 80%; inactive = the rest.
# How the values were obtained:
# [1] = viability loss with induced miR-34 in A549 – imaging, A549 dox-inducible miR-34, nuclei and caspase counts, primary screen (AID 1347080;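 active = compounds whose cell count with miR-34 switched on is under 0.7 times the count with it off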); conditions: A549 miR-34 inducible, Hoechst nuclei count, 48 h
# [2] = MELAS cybrid and Rieske KO viability enhancers – cell-based, MELAS cybrids, Rieske KO mouse fibroblasts, CellTiter-Glo, primary screen (AID 1508586;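 active = mean z-score across replicates of 1.96 or higher in either the MELAS or the Rieske mutant cell line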;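 note: z relative to plate mean and SD of compound and empty wells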); conditions: low glucose
# [3] = growth inhibition, single agent or in combination, cell-based, chromothripsis tumors, cisplatin or BGB combos (AID 1671449); conditions: LFS_MB_P medulloblastoma cells;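 note: cells exposed for 96 hours; 0% = vehicle DMSO and 100% = killing by high DMSO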
# [4] = growth inhibition, single agent and combos, cell-based, chromothripsis tumors, cisplatin or BGB combos (AID 1671450); conditions: HDN33 neuroblastoma cells, stronger effect = higher value;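 note: cells exposed to compound for four days; 0% = vehicle DMSO and 100% = cell killing by high DMSO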
# [5] = growth inhibition, single agents and combos, ICB984, cell-based, cisplatin or BGB combos, synergistic combos for chromothripsis tumors (AID 1671451; call rule not given here;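 note: cells exposed for 96 hours before readout; 0% = vehicle DMSO and 100% = killing by high DMSO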); conditions: ICB984 medulloblastoma cells, drug combinations, stronger effect = higher value
# [6] = growth inhibition, single agents and combos, LFS_MB_1R, cell-based, cisplatin or BGB combos, synergistic combos for chromothripsis tumors (AID 1671452); conditions: LFS_MB_1R medulloblastoma cells, stronger effect = higher value;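 note: cells exposed for 96 hours before readout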
# [7] = growth inhibition, single agents and combos, HTB85, cell-based, BGB or cisplatin IC20 combos, synergistic combos for chromothripsis tumors (AID 1671453); conditions: HTB85 osteosarcoma cells, drug combinations, stronger effect = higher value;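 note: cells exposed for 96 hours before readout; 0% = vehicle DMSO and 100% = high DMSO killing control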
# [8] = growth inhibition, single agents and combos, CRL2098, cell-based, BGB or cisplatin IC20 combos, synergistic combos for chromothripsis tumors (AID 1671454); conditions: CRL2098 osteosarcoma cells, drug combinations, stronger effect = higher value;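 note: cells exposed for 96 h before readout; 0% = vehicle DMSO and 100% = killing by high DMSO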
# [9] = growth inhibition, single agents and combos, HD-MB03, cell-based, BGB or cisplatin IC20 combos, synergistic combos for chromothripsis tumors (AID 1671455; in the data active = inhibition above about 83%;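 note: 0% = vehicle DMSO and 100% = high DMSO as cytotoxic control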); conditions: HD-MB03 medulloblastoma cells, stronger effect = higher value
# [10] = growth inhibition, single agents and combos, UWB1.289, cell-based, BGB or cisplatin combos, synergistic combos for chromothripsis tumors (AID 1671456); conditions: UWB1.289 ovarian carcinoma cells, stronger effect = higher value;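 note: cells exposed to compound for four days; 0% = vehicle DMSO and 100% = killing by high DMSO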
# [11] = growth inhibition, single agents and combos, LFS_MB_2R, cell-based, cisplatin combos, synergistic combos for chromothripsis tumors (AID 1671457); conditions: LFS_MB_2R medulloblastoma cells, stronger effect = higher value;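 note: cells exposed to compound for four days before readout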
# [12] = growth inhibition, MDA-MB-436, cell-based, BGB or cisplatin combos, synergistic combos for chromothripsis tumors (AID 1671458; call rule not given here;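 note: cells exposed for 96 hours; 0% = vehicle DMSO and 100% = killing by high DMSO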); conditions: MDA-MB-436 breast carcinoma growth inhibition, drug combinations, stronger effect = higher value
# [13] = UWB1.289_BRCA1 ovarian cancer growth, cell-based, BGB or cisplatin combinations (AID 1671459); conditions: UWB1.289 BRCA1 ovarian carcinoma, drug combinations, stronger effect = higher value
# [14] = drug combination toxicity in non-malignant astrocytes – cell-based, BGB or cisplatin IC20 combos, cytotoxicity control for chromothriptic childhood tumor combination screen (AID 1671460); conditions: Human astrocytes, viability inhibition, drug combinations, at 0.5 µM, stronger effect = higher value;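 note: cells exposed to compounds for 96 hours before viability readout; 0% = vehicle and 100% = killing control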
# [15] = BT084 cell growth, single and combined drugs, ICGC_MB145, cisplatin and BGB IC40 combos (AID 1671461); conditions: BT084 medulloblastoma cells, drug combinations, stronger effect = higher value;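 note: cells exposed to drugs for 96 hours; 0% = vehicle DMSO and 100% = high DMSO full killing control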
# [16] = RCMB18 cell growth, single agent and combined, cisplatin and BGB IC40 combos (AID 1671462); conditions: RCMB18 medulloblastoma cells, stronger effect = higher value;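 note: cells exposed to compound for four days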
# [17] = CRL1545 cell growth, single agent and combined, cisplatin and BGB IC20 combos (AID 1671464); conditions: CRL1545 osteosarcoma cells, stronger effect = higher value;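 note: cells exposed to compound for 96 hours before readout; 0% = vehicle DMSO and 100% = high DMSO killing control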
# [18] = measured here: combination with BGB IC40, at 0.05 µM
# [19] = measured here: with BGB IC20 combination, at 0.5 µM
# [20] = measured here: with cisplatin IC20 combination, at 0.5 µM
# [21] = measured here: combination with cisplatin, at 0.5 µM
# [22] = measured here: combination with cisplatin, at 5 µM
smiles,measurement,setting,value
O=c1ccn(C2OC(CO)C(O)C2O)c(=O)[nH]1 (centres undefined),fold change,"[1]; stronger effect = lower value, cell number ratio, induced over uninduced",0.86 (inactive)
same,fold change,[1]; measured here: relative caspase fold change +Dox/-Dox,0.784
same,cell count,"[1]; measured here: total cells with miR-34 induction, stronger effect = lower value",8240
same,cell count,[1]; measured here: total cells without miR-34 induction,9580
same,z-score,"[2]; MELAS cybrid survival, CellTiter-Glo 48 h, stronger effect = higher value",-0.15 (inactive)
same,z-score,"[2]; Rieske KO mouse fibroblast survival, CellTiter-Glo 72 h",0.496
same,inhibition,"[3]; at 0.5 µM, stronger effect = higher value",-8.26% (inactive) and 22% (inactive)
same,inhibition,"[3]; measured here: combination with BGB IC20, at 0.005 µM",10.5% and -21.6%
same,inhibition,"[3]; measured here: combination with BGB IC40, at 0.005 µM",8.95% and -30.9%
same,inhibition,[3]; [18],17.3% and -34.8%
same,inhibition,"[3]; measured here: combination with cisplatin, at 0.5 µM, stronger effect = higher value",37.5% and 6.75%
same,inhibition,"[3]; measured here: combination with cisplatin, at 5 µM, stronger effect = higher value",-10.3% and -15.6%
same,inhibition,"[4]; BGB combo, at 5 µM",17.7% and -13.8%
same,inhibition,[4]; at 0.5 µM,23.7% (inactive) and 2.11% (inactive)
same,inhibition,"[4]; cisplatin combo, at 5 µM",22% and -0.337%
same,inhibition,[4]; [19],17.2% and -17.5%
same,inhibition,[4]; [20],35.5% and -0.199%
same,inhibition,"[4]; single agent, at 5 µM",18.6% and -37.8%
same,inhibition,"[5]; BGB IC20 combo, at 0.005 µM",12.4% and 14.9%
same,inhibition,"[5]; BGB IC40 combo, at 0.005 µM",6.25% and -39.4%
same,inhibition,"[5]; BGB IC40 combo, at 0.05 µM",-7.22% and -39.4%
same,inhibition,[5]; at 0.5 µM,-8.08% (inactive) and -24.1% (inactive)
same,inhibition,"[5]; cisplatin combo, at 0.05 µM",-11.1% and -43.3%
same,inhibition,"[5]; cisplatin combo, at 0.5 µM",4.25% and -24.8%
same,inhibition,"[5]; cisplatin combo, at 5 µM",-7.38% and -52.9%
same,inhibition,"[5]; measured here: 5 uM single agent, at 5 µM",7.59% and -39.4%
same,inhibition,[6]; at 0.5 µM,-5.2% (inactive) and -14.4% (inactive)
same,inhibition,[6]; [18],-12.7% and -13.9%
same,inhibition,[6]; [21],-10% and 2.17%
same,inhibition,[6]; [22],-46% and -44.9%
same,inhibition,[7]; at 0.5 µM,10.7% (inactive) and -20.8% (inactive)
same,inhibition,"[7]; measured here: with BGB IC20, at 0.5 µM",10.2% and -46.4%
same,inhibition,"[7]; measured here: with BGB IC20, at 5 µM",15% and -44.4%
same,inhibition,"[7]; measured here: with cisplatin IC20, at 0.5 µM",7.75% and -5.03%
same,inhibition,"[7]; measured here: with cisplatin IC20, at 5 µM",1.8% and -45.1%
same,inhibition,"[7]; single agent, at 5 µM",13% and -28.4%
same,inhibition,[8]; at 0.5 µM,9.28% (inactive) and -75.8% (inactive)
same,inhibition,"[8]; measured here: combination with BGB at IC20, at 0.5 µM",0.692% and -94%
same,inhibition,"[8]; measured here: combination with cisplatin at IC20, at 0.5 µM",13.9% and -68.3%
same,inhibition,[9]; at 0.5 µM,6.18% (inactive) and -13.5% (inactive)
same,inhibition,"[9]; measured here: combo with BGB at IC20, at 0.5 µM",2.23% and -12.6%
same,inhibition,"[9]; measured here: combo with cisplatin at IC20, at 0.5 µM",13.4% and -11.6%
same,inhibition,[10]; at 0.5 µM,16.3% (inactive) and -6.23% (inactive)
same,inhibition,"[10]; measured here: inhibition with BGB combination, at 0.05 µM",-2.12% and -33.8%
same,inhibition,"[10]; measured here: inhibition with cisplatin combination, at 0.05 µM",36.9% and -21.3%
same,inhibition,[11]; at 0.5 µM,6.19% (inactive) and -21.5% (inactive)
same,inhibition,[11]; [21],9.72% and -11.9%
same,inhibition,[11]; [22],14.1% and -81.5%
same,inhibition,[12]; at 0.5 µM,10.4% (inactive) and -39.6% (inactive)
same,inhibition,"[12]; measured here: BGB combination, at 0.5 µM",7.3% and -43.2%
same,inhibition,"[12]; measured here: BGB combination, at 5 µM",8.01% and -19.5%
same,inhibition,"[12]; measured here: cisplatin combination, at 0.5 µM",12.2% and -58.5%
same,inhibition,"[12]; measured here: cisplatin combination, at 5 µM",2.73% and -39.8%
same,inhibition,"[13]; BGB combination, concentration series, at 5 µM",8.48% and -29.5%
same,inhibition,[13]; at 0.5 µM,10.7% (inactive) and -14.6% (inactive)
same,inhibition,"[13]; cisplatin combination, concentration series, at 5 µM",-14.1% and -9.02%
same,inhibition,[14],8.08% (inactive) and -8.91% (inactive)
same,inhibition,[14]; measured here: combo with BGB IC20,10.4% and -14.8%
same,inhibition,[14]; measured here: combo with cisplatin IC20,12.5% and -5.12%
same,inhibition,[15]; at 0.5 µM,5.91% (inactive) and -28.7% (inactive)
same,inhibition,"[15]; cisplatin combination, at 0.5 µM",-2.3% and -6.58%
same,inhibition,"[15]; cisplatin combination, at 5 µM",-4.68% and -1.56%
same,inhibition,"[15]; measured here: BGB IC40 combination 0.05 uM, at 0.05 µM",39.8% and -13.1%
same,inhibition,"[15]; single agent, at 5 µM",-4.18% and -25.9%
same,inhibition,[16]; at 0.5 µM,11% (inactive) and -17.5% (inactive)
same,inhibition,"[16]; cisplatin combo, at 5 µM",10.7% and -4.43%
same,inhibition,"[16]; measured here: BGB IC40 combination, at 0.05 µM",15.8% and -34.3%
same,inhibition,[16]; [21],22.8% and -4.28%
same,inhibition,"[16]; single agent, at 5 µM",-1.69% and -19.5%
same,inhibition,[17]; at 0.5 µM,11.7% (inactive) and -2.83% (inactive)
same,inhibition,[17]; [19],-2.36% and -19.1%
same,inhibition,[17]; [20],17.5% and 3.15%
same,inhibition,"[17]; single agent, at 0.05 µM",32.6% and -48.2%
same,inhibition,"[17]; single agent, at 5 µM",-21.6% and -1.48%
